Values joined by “and” are separate entries in the source; they are usually repeats but may differ in a detail not shown here. Equal entries are not always repeated. About 2,000 (36%) of roughly 5,500 compounds were called active. Another 18% or so got no clear call; they are omitted. Cut-off read from the data, not from the text of the source: active = normalized growth mostly below about 0.91 (no sharp cut-off); inconclusive = no clear call, values can overlap the other calls; inactive = mostly above about 0.92. The list shows a part of the results.
Test: chemical genetic growth profiling, strain panel (AID 1159580);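 note: tested at 20 µM; growth read once vehicle control cultures reached saturation at 30 °C; 1 = growth at the plate median or of vehicle wells; lower values mean less growth of the strain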
Details: S. cerevisiae deletion strains, growth OD

Measured: normalized growth

O=C1NC(=O)C(=O)C(=O)N1
inactive: locus YAL013W, strain DEP1, active compounds read low 1.01 | locus YAL021C, strain ccr4, active compounds read low 1 | locus YAL026C, strain drs2, active compounds read low 0.991 | locus YAL030W, strain snc1, active compounds read low 0.989 | locus YBL061C, strain skt5, active compounds read low 0.984 | locus YBR009C, strain hhf1, active compounds read low 0.997 | locus YBR021W, strain FUR4, active compounds read low 1.03 | locus YBR023C, strain chs3, active compounds read low 0.997 | locus YBR171W, strain sec66, active compounds read low 0.979 | locus YBR229C, strain ROT2, active compounds read low 1.01 | locus YBR231C, strain swc5, active compounds read low 0.986 | locus YBR279W, strain paf1, active compounds read low 0.993 | locus YCL011C, strain gbp2, active compounds read low 0.996 | locus YCL016C, strain dcc1, active compounds read low 0.995 | locus YCL029C, strain bik1, active compounds read low 0.984 | locus YCL061C, strain MRC1, active compounds read low 0.988 | locus YCL069W, strain vba3, active compounds read low 0.989 | locus YCR088W, strain abp1, active compounds read low 0.984 | locus YDL005C, strain med2, active compounds read low 0.984 | locus YDL035C, strain GPR1, active compounds read low 1.03 | locus YDL040C, strain nat1, active compounds read low 0.988 | locus YDL074C, strain BRE1, active compounds read low 1.04 | locus YDL101C, strain DUN1, active compounds read low 1.02 | locus YDL134C, strain PPH21, active compounds read low 1.02 | locus YDL185W, strain tfp1, active compounds read low 1 | locus YDL192W, strain arf1, active compounds read low 0.998 | locus YDR001C, strain nth1, active compounds read low 0.981 | locus YDR069C, strain doa4, active compounds read low 0.998 | locus YDR101C, strain arx1, active compounds read low 0.995 | locus YDR137W, strain rgp1, active compounds read low 0.999 | locus YDR150W, strain NUM1, active compounds read low 1.02 | locus YDR159W, strain sac3, active compounds read low 0.986 | locus YDR162C, strain NBP2, active compounds read low 1.02 | locus YDR195W, strain ref2 0.962 | locus YDR297W, strain sur2, active compounds read low 0.999 | locus YDR318W, strain mcm21, active compounds read low 0.993 | locus YDR334W, strain swr1, active compounds read low 0.99 | locus YDR335W, strain msn5, active compounds read low 0.995 | locus YDR388W, active compounds read low 0.98 | locus YDR392W, strain spt3, active compounds read low 0.979 | locus YDR502C, strain sam2, active compounds read low 1.01 | locus YEL003W, strain gim4, active compounds read low 0.989 | locus YEL037C, strain rad23, active compounds read low 0.996 | locus YEL061C, strain CIN8 (second series), active compounds read low 0.983 | locus YEL061C, strain CIN8, active compounds read low 1.01 | locus YER015W, strain faa2, active compounds read low 0.992 | locus YER016W, strain bim1, active compounds read low 0.99 | locus YER110C, active compounds read low 0.988 | locus YER111C, strain swi4, active compounds read low 0.986 | locus YER155C, strain BEM2 (second series), active compounds read low 0.98 | locus YER155C, strain BEM2, active compounds read low 1.01 | locus YER167W, strain BCK2, active compounds read low 1.03 | locus YFR010W, strain ubp6, active compounds read low 0.974 | locus YGL078C, strain dbp3, active compounds read low 0.985 | locus YGL086W, strain mad1, active compounds read low 1.01 | locus YGL167C, strain pmr1, active compounds read low 0.987 | locus YGL173C, strain kem1, active compounds read low 0.969 | locus YGL227W, strain vid30, active compounds read low 0.975 | locus YGL240W, strain doc1, active compounds read low 0.99 | locus YGL248W, strain PDE1, active compounds read low 1.02 | locus YGL253W, strain hxk2, active compounds read low 0.993 | locus YGR078C, strain PAC10, active compounds read low 1.02 | locus YGR135W, strain pre9, active compounds read low 1 | locus YGR229C, strain SMI1, active compounds read low 1.03 | locus YGR252W, strain gcn5, active compounds read low 1.03 | locus YHR013C, strain ard1, active compounds read low 0.991 | locus YHR027C, strain rpn1, active compounds read low 0.984 | locus YHR030C, strain SLT2, active compounds read low 1.01 and 0.971 | locus YHR079C, strain IRE1 (second series), active compounds read low 0.991 | locus YHR079C, strain IRE1, active compounds read low 0.971 | locus YHR094C, strain hxt1, active compounds read low 0.994 | locus YHR129C, strain ARP1, active compounds read low 1.01 | locus YHR142W, strain chs7, active compounds read low 0.988 | locus YHR200W, strain rpn10, active compounds read low 0.993 | locus YIL066C, strain RNR3, active compounds read low 1.03 | locus YIL073C, strain SPO22, active compounds read low 0.994 | locus YIL125W, strain kgd1, active compounds read low 1 | locus YIR030C, strain dcg1, active compounds read low 0.992 | locus YJL092W, strain hpr5, active compounds read low 0.991 | locus YJL095W, strain BCK1 (second series), active compounds read low 1 | locus YJL095W, strain BCK1, active compounds read low 1.01 and 0.96 | locus YJL115W, strain asf1, active compounds read low 0.978 | locus YJL129C, strain trk1, active compounds read low 1 | locus YJL134W, strain LCB3, active compounds read low 1.01 | locus YJL154C, strain vps35, active compounds read low 0.985 | locus YJL164C, strain tpk1, active compounds read low 1.01 | locus YJL166W, strain qcr8, active compounds read low 1 | locus YJL168C, strain set2, active compounds read low 0.988 | locus YJL187C, strain SWE1 (second series), active compounds read low 1.01 | locus YJL187C, strain SWE1, active compounds read low 0.989 | locus YJR043C, strain POL32, active compounds read low 1 | locus YJR066W, strain TOR1, active compounds read low 0.974

Source: PubChem BioAssay AID1159580 (chemical genetic matrix, 2015)
